Bioassay records from PubChem.
TWEAK Fn14 block = inhibitors of TWEAK-Fn14 signaling, primary screen, luciferase reporter cells, uHTS. inhibition, % at 10 µM. actives 2% (n = 360,000). AID 1159606, 2016. TWEAK-stimulated Fn14 reporter cells, luciferase luminescence, 8 h; in the data active = inhibition above about 50%
LMP1 NFkB inh = EBV LMP1-driven NF-kappaB luciferase reporter inhibitors, primary screen, cell-based, luminescence, single point. LMP1-induced NF-kappaB luciferase reporter cells. inhibition, % at 12.5 µM. actives 0.69% (n = 350,000). AID 504558, 2011; in the data active = inhibition above about 41%;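 also: 0% = neutral control wells and 100% = reference inhibitor control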
PAX8 reporter = inhibitors of PAX8-driven TPO luciferase reporter, primary screen, RMG-I cells, single concentration; AID 652154, 2013; actives 1.2% (n = 360,000); SteadyGlo, 24 h; inhibition, % at 12.6 µM;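 active = mean replicate inhibition at least 60% with every replicate also reaching 60%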;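 also: luciferase light reporting Pax8 driven TPO promoter activity; plate controls were median of neutral control wells for no effect and mitoxantrone controls for full effect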
LGR2 inh = inhibitors of bursicon-induced LGR2 CRE-luciferase signal, primary screen, cell-based, HEK293, CRE-luciferase reporter, bursicon stimulation. bursicon-stimulated, 4 h. Drosophila bursicon receptor LGR2 (rickets). inhibition, % at 9.99 µM. actives 0.35% (n = 380,000);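 active = drop in luminescence signal, shown as inhibition above about 50% in the replicate tests, limit read from the data, passing the limit was not always enough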;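 also: agonist challenge used bursicon conditioned medium at about half maximal strength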
EWS-Fli block = EWS/Fli-driven NR0B1 reporter inhibitors, primary screen, A673 cells, NR0B1 luciferase, luminescence, MLPCN library; viability-normalised; inhibition, % at 12.6 µM; actives 0.67% (n = 350,000);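 active = mean inhibition of at least 50% after viability correction, with every replicate also passing that limit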;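 also: firefly luciferase signal divided by Alamar Blue viability fluorescence both relative to DMSO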
TROY NFkB inh = inhibitors of TROY-driven NF-kB signaling, primary screen, Q293 LMP1-TROYcd cells, NF-kB luciferase, uHTS; actives 0.98% (n = 360,000); inhibition, % at 10 µM; Q293 LMP1-TROYcd NF-kB luciferase reporter, 4 h;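 active = compounds whose plate-normalised and pattern-corrected inhibition of the luciferase reporter signal at the single screening dose is 50% or more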
Numbers without * were called inactive; x = no result given; ! = not confirmed by another sample. The list is not random: actives were taken first. Their share in the collection is about 3.1%.

SMILES | TWEAK Fn14 block | LMP1 NFkB inh | PAX8 reporter | LGR2 inh | EWS-Fli block | TROY NFkB inh
CC(=O)/C=C(/C)NC(Cc1c[nH]c2ccccc12)C(=O)O (stereo not drawn) | 1.1 | -9.7 | x | -2.4 | 5.4 | 50.7*!
C/C=C(\C)C(=O)OC1CC(C)(C)C[C@H]2C3=CC[C@@H]4[C@@]5(C)CCC(O[C@@H]6O[C@@H](C(=O)O)[C@@H](O)C(O[C@@H]7OC[C@H](O)[C@@H](O)[C@@H]7O[C@@H]7OC(CO)C(O)[C@@H](O)[C@@H]7O)C6O[C@@H]6OC(CO)C(O)C(O)C6O)[C@@](C)(CO)[C@@H]5CC[C@]4(C)[C@]3(C)CC(O)[C@@]12CO (stereo partly drawn) | 1.5 | 8.1 | 74.6* | 8.5 | 23.9 | -13.2
CO[C@@H]1CN(C)C(=O)c2ccc(NC(=O)c3ccc(Oc4ccccc4)cc3)cc2OC[C@@H](C)NC[C@@H]1C | x | x | 13.8 | 6.0 | 1.9 | x
CC(C)(C)NC(=O)CN(C(=O)CCC(=O)Nc1nccs1)c1ccc2c(c1)OCCO2 | 12.3 | -4.3 | 0.7 | 8.4 | 1.0 | 2.1
CCOC(=O)c1ccc(NC(=O)COc2ccc(CNCCO)cc2OCC)cc1 | 39.6 | -7.1 | 17.6 | -10.0 | 2.6 | 15.7
CCCCCOc1ccc(NS(C)(=O)=O)cc1 | -19.0 | 78.1* | x | x | x | -40.5
CO[C@@H]1CN(C)C(=O)c2ccc(NS(=O)(=O)c3cn(C)cn3)cc2OC[C@H](C)NC[C@@H]1C | x | x | 2.0 | 1.6 | 8.9 | x
C[C@H]1CN([C@@H](C)CO)C(=O)c2cc(NS(=O)(=O)c3ccccc3)ccc2O[C@@H]1CN(C)Cc1ccncc1 | x | x | -13.8 | 19.2 | -3.6 | x
CC(C)C[C@@H](CO)N(Cc1ccccc1)S(=O)(=O)N(Cc1ccccc1)[C@H](CO)CC(C)C | 24.2 | 3.0 | x | 29.6 | x | 52.4*
O=C(CCCN1C(=O)/C(=C/c2cccc(Br)c2)SC1=S)Nc1ccccn1 | 48.5 | 23.0 | 110.2* | x | x | 11.0
C[C@H](CO)N1C[C@H](C)[C@H](CN(C)Cc2ccncc2)Oc2c(NC(=O)C3CCCCC3)cccc2C1=O | x | x | -5.6 | 0.2 | -0.8 | x
CC(=O)C1=C(c2cccc([N+](=O)[O-])c2)N(C(C)=O)n2c(C)nnc2S1 | 59.9* | -2.1 | 11.2 | 7.2 | 15.7 | -5.3
c1ccc(-c2ccc(-c3nc(-c4ccccn4)no3)cc2)cc1 | 106.1* | 83.4* | x | 101.8* | 87.3* | 89.3*
CCOc1ccc(NC(=O)COc2ccc(C(=O)NCCc3ccccc3)cc2)cc1 | -25.8 | -4.5 | 72.7* | -0.5 | -8.9 | 15.6
COc1ccc(CCNC(=O)c2ccc3c(c2)SC2=NS(=O)(=O)CCN23)cc1 | -6.2 | -6.9 | -4.6 | 0.7 | 1.7 | -5.0
COc1ccc(S(=O)(=O)NC(C)C(=O)Nc2ccc3c(c2)OCCO3)cc1OC (stereo not drawn) | 75.1* | -8.1 | 3.1 | 9.2 | -2.5 | 7.6
CC(C)C#Cc1cnc2c(c1)C(=O)N([C@@H](C)CO)C[C@@H](C)[C@H](CN(C)Cc1ccc3c(c1)OCO3)O2 | x | x | 9.2 | 13.7 | 14.9 | x
CCC(=O)N1CCC2(CC1)CN(CC1CCCCC1)[C@@H](CO)c1c2c2ccc(OC)cc2n1C | x | x | x | -32.3 | -2.4 | x
COc1cc2c(cc1OC)C(c1ccc(Cl)cc1)=NCC2 | -34.5 | 10.8 | 2.9 | -12.7 | -1.7 | 25.9
CC1(C)C(/C=C/C=C/C=C/C=C2\N(CCCCS(=O)(=O)O)c3ccc4ccccc4c3C2(C)C)=[N+](CCCCS(=O)(=O)[O-])c2ccc3ccccc3c21 | 55.2* | 3.6 | x | x | x | 10.0
C[C@H]1CN([C@@H](C)CO)C(=O)Cc2cc(NC(=O)Nc3ccc(C(F)(F)F)cc3)ccc2O[C@H]1CN(C)C(=O)NC1CCCCC1 | x | x | 78.2* | x | -0.9 | x
COc1ccc(NC(=O)Nc2ccc3c(c2)CC(=O)N([C@@H](C)CO)C[C@@H](C)[C@@H](CN(C)S(=O)(=O)c2cccs2)O3)cc1 | x | x | -4.2 | 7.2 | -9.6 | x
COc1cccc(NC(=O)Nc2cccc(C(=O)O)c2)c1 | 4.3 | 61.4* | 80.1* | 96.9* | 75.1* | -21.9
CC[n+]1ccc(/C=C/c2c[nH]c3ccccc23)cc1 | 37.1 | 11.2 | 75.5* | 1.3 | 22.3 | 3.7
Cc1ccccc1C(=O)NC1CCN(C(=O)NC2CCCCC2)CC1 | 53.2* | 7.3 | 0.9 | 8.7 | 2.1 | 3.3
SMILES | TWEAK Fn14 block | LMP1 NFkB inh | PAX8 reporter | LGR2 inh | EWS-Fli block | TROY NFkB inh
Cc1ccc(OCCN2CCN(c3ncnc4sc(C)c(C)c34)CC2)cc1 | 50.4* | 10.3 | x | x | x | 38.6
Cn1cc(CN2CCN(c3ncccn3)CC2)c(-c2cccc(Cl)c2)n1 | 1.7 | 2.6 | 0.9 | -108.2 | 3.9 | 0.3
C[C@H](CO)N1C[C@H](C)[C@@H](CN(C)C(=O)NC2CCCCC2)Oc2ccc(NC(=O)Nc3ccc(C(F)(F)F)cc3)cc2CC1=O | x | x | 59.1 | -4.6 | 8.6 | x
Cc1ccc(-c2nc(-c3ccccn3)no2)cc1 | 106.1* | 87.8* | x | x | x | 86.5*
CO[C@@H]1CN(C)C(=O)c2cc(NC(=O)c3cnccn3)ccc2OC[C@H](C)N(CCc2ccccc2)C[C@@H]1C | x | x | -22.4 | 10.9 | 4.8 | x
COc1ccccc1NC(=O)/C(=C\c1cccnc1)NC(=O)c1ccccc1 | -12.1 | 0.6 | -2.5 | -0.9 | 5.4 | 1.4
O=C(N/N=C/c1cn(-c2ccccc2)nc1-c1ccc(F)cc1)c1ccc(Br)o1 | 52.7* | 12.5 | x | x | x | 12.8
OC(CSc1nc(-c2ccccc2)c(-c2ccccc2)o1)CC(O)c1ccccc1 (stereo not drawn) | x | x | 4.7 | x | 8.9 | x
O=C(N/N=C(\c1ccccc1)c1cccnc1)c1cccc(F)c1 | -0.2 | 46.2* | 73.4* | 24.8 | x | -50.6
Cc1cccc(CNc2ncnc3ccc(-c4cccnc4)cc23)c1 | 16.9 | -3.8 | -2.6 | -46.0 | 12.0 | 16.1
C/C=C/c1ccc2c(c1)O[C@@H](CN(C)C(=O)C1CCC1)[C@H](C)CN([C@H](C)CO)S2(=O)=O | x | x | x | -1.6 | 4.3 | x
Cn1nc(C(F)(F)F)c2cc(C(=O)Nc3ccc(F)c(Cl)c3)sc21 | 0.7 | 19.9 | 12.5 | 12.7 | 15.6 | 60.9*
COc1ccc(C)cc1Nc1n[n+](-c2ccccc2)c(-c2c(OC)ccc3ccccc23)s1 | 57.9* | 44.2* | 84.2* | 44.2 | 37.3 | 46.9
Cc1cccn2c(=O)c3cc(C(=O)NCCN4CCOCC4)c(=N)n(Cc4ccc(F)cc4)c3nc12 | -1.1 | 0.3 | 74.8* | -2.9 | x | 9.5
CC1CN(CCOCCSc2ccc(Cl)cc2)CC(C)O1 (stereo not drawn) | -13.2 | 1.9 | 1.9 | -12.5 | 6.5 | -12.5
Cc1noc(C)c1S(=O)(=O)N(C)C[C@H]1Oc2ccc(NC(=O)CCCN(C)C)cc2C(=O)N([C@H](C)CO)C[C@@H]1C | x | x | x | 7.9 | x | x
C[C@@H]1CCCCO[C@@H](CN(C)C(=O)NC2CCCCC2)[C@H](C)CN([C@H](C)CO)C(=O)c2cc(NS(C)(=O)=O)ccc2O1 | x | x | -3.5 | -16.0 | 6.7 | x
O=C(c1cccs1)N1CCN=C1SCc1ccc(F)cc1 | 7.3 | -0.1 | -7.7 | -4.2 | -85.6 | 72.6*
